Bioassay records deposited in PubChem by National Center for Advancing Translational Sciences (NCATS).
CHX counter = counter-screen hit for Shiga toxin inhibitors, cycloheximide; cell reporter, cycloheximide protein synthesis inhibition counterscreen; max response, %; 300,000 compounds, 12% hits; in the data active = max response mostly above about 13%, no sharp cut-off; inactive = mostly below about 14%; note: read at 38.3 µM for the half of the compounds with a filed dose; 0% is about no effect
Pf growth 96h = inhibits malaria parasite growth, 96 h; P. falciparum luciferase reporter growth, 96 h; 320,000 compounds, 6.9% hits; Potency, µM (doses to about 28.7 µM), for the others: top-dose activity change, negative = inhibition, actives largely listed as inhibitors; note: potency is the fitted concentration of half-maximal effect; % is set by controls: 0 for no effect and ±100 for the full control effect
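Plates of compound plus infected erythrocytes (2% hematocrit, 0.05% parasitemia final) incubate 96 hours, 37 C, 5% CO2. Detection reagent added; reduced luminescence from the parasites' luciferase reporter flags inhibition.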
NS1 inh = blocks influenza NS1 protein function; Potency, µM (series often up to 46.1 µM), for the others: at the top dose activity, positive = more growth; 270,000 compounds, 0.4% hits; calls by dose curve; note: potency is the fitted concentration of half-maximal effect; actives are rising curves; nearly all actives have a fitted effect of over 50% in size
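Growth recovery, yeast-based: influenza A NS1 expressed in S. cerevisiae causes slow growth, and suppressors are detected by OD600. The parent strain without NS1 is used as positive control.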
Pf growth 48h = inhibits P. falciparum growth in the first generation, 48 h | P. falciparum luciferase growth in erythrocytes, 48 h | Potency, µM (highest dose often 28.7 µM), for inactives: top-dose activity change, negative = inhibition, usual class: inhibitors | 310,000 compounds, 5.9% hits | AID 504832; note: potency is the fitted concentration of half-maximal effect; % is set by controls: 0 for no effect and ±100 for the full control effect
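Luciferase-expressing parasites in RBCs, 2% Hct / 0.1% parasitemia final; RPMI 1640 + 0.5% Albumax; 37 C, 5% CO2, one generation; luminescence read-out, lower signal = inhibition.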
Giardia FBPA inh-1 = Giardia lamblia aldolase inhibition | A8B2U2 | purified Giardia FBPA | Potency, µM (series often up to 59.6 µM), for inactives: at the top dose activity, negative = inhibition, most hits filed as inhibitors | 290,000 compounds, 0.71% hits | AID 2451; note: potency is the fitted concentration of half-maximal effect; % is set by controls: 0 for no effect and ±100 for the full control effect; nearly all actives have a fitted effect of over 55% in size
Target sequence (A8B2U2 whole entry, looked up): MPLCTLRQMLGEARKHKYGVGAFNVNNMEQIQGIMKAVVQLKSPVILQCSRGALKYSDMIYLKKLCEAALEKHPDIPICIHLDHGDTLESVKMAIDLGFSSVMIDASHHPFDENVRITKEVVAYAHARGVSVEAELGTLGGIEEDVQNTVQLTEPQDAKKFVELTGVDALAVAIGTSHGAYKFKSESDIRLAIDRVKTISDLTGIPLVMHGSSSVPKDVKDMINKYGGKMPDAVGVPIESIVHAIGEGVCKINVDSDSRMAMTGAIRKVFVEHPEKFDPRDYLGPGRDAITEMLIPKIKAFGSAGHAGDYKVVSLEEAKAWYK
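40 nM FBPA preincubated 10 min at RT with compound (up to 57.5 uM final), then substrate plus GAPDH/TPI/NAD/arsenate coupling and diaphorase/resazurin added. Fluorescence read after 20 min at RT, 525/598 nm.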
Shiga inhibitor = blocks Shiga toxin action in Vero cells; 290,000 compounds, 9.2% hits; Vero cells, Shiga toxin protein synthesis inhibition reporter; inhibition, % at 38.7 µM; in the data active = inhibition mostly above about 28%, no sharp cut-off; inactive = mostly below about 43%; note: 0% is about no effect
Giardia growth = Giardia lamblia growth inhibition; AID 2785; Potency, µM (top dose mostly 57.5 µM), for inactives: top-dose activity change, negative = inhibition, actives largely listed as inhibitors; shares compounds with Giardia FBPA inh-1; 1,500 compounds, 5% hits; Giardia lamblia trophozoite growth inhibition;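 note: potency is the fitted concentration of half-maximal effect; trophozoites exposed to compound for 48 h at 37 °C; % is set by controls: 0 for no effect and ±100 for the full control effect; nearly all actives have a fitted effect of over 70% in size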
Mammalian tox = toxic to mammalian cells in Giardia aldolase counter-screen. 1,500 compounds, 4% hits. Potency, µM (titrated, usually from 57.5 µM), without a hit: at the highest dose viability change, negative = toxicity, usual class: inhibitors. shares compounds with Giardia FBPA inh-1. mammalian cell viability counter-screen, qHTS;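 note: Chinese hamster ovary cells used as mammalian cytotoxicity surrogate; viability measured as cellular ATP by luminescence; potency is the fitted concentration of half-maximal effect; compound exposure lasted 48 h before reading; % is set by controls: 0 for no effect and ±100 for the full control effect; nearly all actives have a fitted effect of over 60% in size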
Giardia FBPA inh-2 = confirmation of Giardia fructose-bisphosphate aldolase inhibitors; shares compounds with Giardia FBPA inh-1; purified Giardia aldolase enzyme activity, qHTS; Potency, µM (titrated, usually from 57.5 µM), without a hit: top-dose activity change, negative = inhibition, most hits filed as inhibitors; 1,500 compounds, 5% hits; AID 2787; note: potency is the fitted concentration of half-maximal effect; % is set by controls: 0 for no effect and ±100 for the full control effect; nearly all actives have a fitted effect of over 45% in size
Rabbit FBPA inh = blocks rabbit muscle aldolase in Giardia aldolase selectivity test. 1,500 compounds, 4% hits. shares compounds with Giardia FBPA inh-1. Potency, µM (titrated, usually from 57.5 µM), without a hit: at the top dose activity, negative = inhibition, most hits filed as inhibitors. Rabbit muscle FBPA enzyme inhibition, selectivity counter-screen; note: potency is the fitted concentration of half-maximal effect; % is set by controls: 0 for no effect and ±100 for the full control effect; nearly all actives have a fitted effect of over 60% in size
Target sequence (P00883 whole entry, looked up): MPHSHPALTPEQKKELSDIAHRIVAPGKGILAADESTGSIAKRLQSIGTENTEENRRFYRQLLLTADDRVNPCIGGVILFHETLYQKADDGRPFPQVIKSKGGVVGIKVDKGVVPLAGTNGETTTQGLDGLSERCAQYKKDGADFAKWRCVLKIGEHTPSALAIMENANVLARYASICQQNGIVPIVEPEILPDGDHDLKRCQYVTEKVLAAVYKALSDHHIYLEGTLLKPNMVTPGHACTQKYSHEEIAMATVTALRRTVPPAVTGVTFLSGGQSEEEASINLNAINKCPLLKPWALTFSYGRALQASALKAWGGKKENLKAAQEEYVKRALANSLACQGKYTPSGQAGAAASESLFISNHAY
GAPDH counter = GAPDH inhibition flagged for Giardia aldolase hits | shares compounds with Giardia FBPA inh-1 | GAPDH coupling enzyme counterscreen, biochemical, qHTS | Potency, µM (series often up to 57.5 µM), without a hit: at the top dose activity change, negative = inhibition, most hits filed as inhibitors | 1,500 compounds, 6% hits | AID 2795; note: potency is the fitted concentration of half-maximal effect; % is set by controls: 0 for no effect and ±100 for the full control effect; nearly all actives have a fitted effect of over 55% in size
Numbers without * were called inactive; i = inactive; ? = inconclusive; · = no result given; ! = not active in a repeat; [ ] = another dose, or the depositor's remark. Only some compounds are listed: those with a hit (about 21% of all), similar ones and a draw of the others. Unless noted, calls come from the whole dose curve; as a rule, active = well fitted curve in the direction sought with a large enough effect; inconclusive = small, poorly fitted or top-dose-only effect, or another doubt; inactive = no such curve, though single readings can be large; an effect the other way counts as inactive or inconclusive.

SMILES	CHX counter	Pf growth 96h	NS1 inh	Pf growth 48h	Giardia FBPA inh-1	Shiga inhibitor	Giardia growth	Mammalian tox	Giardia FBPA inh-2	Rabbit FBPA inh	GAPDH counter
CCN(Cc1nc2ccccc2c(=O)[nH]1)Cc1nc2cc(OC)c(OC)cc2c(=O)[nH]1	-2	-10%	-17%	?	5.6µM*	0	-6%[38.3 µM]	-15%	?	-21%	-23%
CN(c1ccc(OCC(=O)OCC(=O)Nc2ccc(F)cc2)cc1)S(=O)(=O)c1ccc(Cl)cc1	-5	?	-12%	-7%	-1%	-14	·	·	·	·	·
COc1cc(-c2nc(C(=O)NCC3CCCO3)cc3c2[nH]c2ccccc23)cc(OC)c1OC (stereo unspecified)	-3	6.6µM*	-11%	?	8.9µM*	2	-9%	40µM*	-1%	-9%	-1%
O=C(CN(C(=O)c1csnn1)c1cccc2c1CCCC2)NC1CCCC1	-2	?	-3%	-22%	0%	-8	·	·	·	·	·
NC(=O)NCc1cccnc1	-4	2%	1%	1%	3%	-4	·	·	·	·	·
Cc1c(Cc2ccccc2)c(=O)oc2cc(OCC(=O)N3CCC(C(=O)O)CC3)ccc12	-2	-1%	?	?	-1%	-4	·	·	·	·	·
CC(OC(=O)c1cc(=O)c2cc(Cl)ccc2o1)C(=O)N1CCCC1 (stereo unspecified)	·	15%	·	-25%	·	·	·	·	·	·	·
CC(=O)O[C@@H]1CC[C@]2(C)C(=C[C@@H]([C@@H]3C=C4C[C@@H](OC(C)=O)CC[C@]4(C)C4=C3[C@H]3C[C@@H]5O[C@@]6(CC[C@H](C)CO6)[C@@H](C)[C@@H]5[C@@]3(C)CC4)C3=C2CC[C@@]2(C)[C@H]4[C@@H](C)[C@]5(CC[C@H](C)CO5)O[C@@H]4C[C@H]32)C1	·	·	-32%	·	·	·	·	·	·	·	·
O=S(=O)(Nc1cccc(-c2ccc3nncn3n2)c1)c1cc(F)ccc1F	·	0%	·	37%	·	·	·	·	·	·	·
O=C(O)CCC(=O)Nc1ccc(SSc2ccc(NC(=O)CCC(=O)O)cc2)cc1	-7	-9%	-4%	?	2%	-4	·	·	·	·	·
CN1C(=O)C(C)(C)c2cc(S(=O)(=O)N3CCN(c4cccc(Cl)c4)CC3)ccc21	8	6%	12%	?	-13%	2	·	·	·	·	·
CCC1Oc2ccccc2N(CC(=O)NCCN2CCc3ccccc3C2)C1=O (stereo unspecified)	-3	0%	-1%	-5%	16µM*	3	-22%	18%	6%	9%	1%
CC(=O)Nc1ccc(-c2ccccc2)s1	-6	·	4%	24%	5%	-15	·	·	·	·	·
c1ccc(CCN=C2CCCc3c2[nH]c2ccccc32)cc1	-1	91%	3%	60%	-5%	21	·	·	·	·	·
CCOC(=O)C1=C(C)Nc2ccccc2N=C1NC(=O)c1oc2ccccc2c1COC	·	-21%	·	?	·	·	·	·	·	·	·
N#C/C(=C(/O)COC(=O)c1cccnc1Cl)c1nc2ccccc2[nH]1	-1	-19%	2%	30%	18µM*	-3	20%	-4%	-16%	-13%	-14%
O=C(O)CCCCCN1C(=O)/C(=C\c2ccc(-c3ccc(Cl)cc3)o2)SC1=S	6	2%	0%	-7%	16µM*	9	11%[10.4 µM]	4%	-4%	3%	15%
CCN(CC)C(=S)NC(=O)c1cc(OC)c(OC)c(OC)c1	2	-40%[1.15 µM]	9%	26%	18µM*	21	8%	-5%	0%	6%	2%
CC(=O)c1cc(C(=O)N2CCCC(CCC(=O)N(C)CCc3ccccn3)C2)cs1 (stereo unspecified)	1	i	0%	0%	5%	-1	·	·	·	·	·
O=C(NCC(c1ccc(F)cc1)N1CCOCC1)c1ccc(C(=O)c2ccccc2)cc1 (stereo unspecified)	1	?	-18%	11%	1%	-4	·	·	·	·	·
O=C(O)c1cc(Br)ccn1	-2	37%	·	21%	16µM*	-5	-8%[10.4 µM]	9%	1%	0%	4%
COCCCOc1ccnc(CS(=O)c2nc3ccccc3[nH]2)c1C (stereo unspecified)	44*	57%	-20%	40%	2µM*!	48*	?	-22%	-15%	-10%	-5%
COC(=O)C1(C(=O)OC)CC(CO)C(=O)[C@H]1c1ccccc1 (stereo partly specified)	·	·	·	·	-2%	·	·	·	·	·	·
COc1cc(/C=C2\SC(c3ccc(C)cc3)=NC2=O)cc(OC)c1O	-1	?	25%	?	14µM*	-15	?	-7%	14µM*	?	?
NC(=O)CNC(=O)[C@@H]1CC2(CC(c3cccc([N+](=O)[O-])c3)=NO2)CN1C(=O)c1ccccc1 (stereo partly specified)	12	?	-7%	3%	-1%	16	·	·	·	·	·
SMILES	CHX counter	Pf growth 96h	NS1 inh	Pf growth 48h	Giardia FBPA inh-1	Shiga inhibitor	Giardia growth	Mammalian tox	Giardia FBPA inh-2	Rabbit FBPA inh	GAPDH counter
NC(c1ccccc1)c1ccncc1 (stereo unspecified)	1	-19%	-10%	5%	?	-5	·	·	·	·	·
COc1ccc(CN2C(=NC(=O)C3CCCO3)SC3CS(=O)(=O)CC32)cc1OC (stereo unspecified)	-7	61%	-5%	4%	·	-7	·	·	·	·	·
CC1CCN(C(=O)c2cc(S(=O)(=O)N3CCCCC3)c[nH]2)CC1	1	-10%	7%	13%	-9%	2	·	·	·	·	·
COc1ccc(Cc2n[nH]c(=S)n2N)cc1OC	-3	?	4%	7%	13µM*	-2	-6%	-1%	-4%	6%	3%
COc1ccc(OC)c(/C=N/NC2=NS(=O)(=O)c3ccccc32)c1	1	24%	6%	-4%	16µM*	-12	-17%[10.4 µM]	-4%	1%	8%	10%
Cc1ccc(CNC(=O)CSc2nc3ccccc3[nH]2)cc1	15*	0%	16%	7%	13µM*	14	39%	3%	4%	8%	-9%
Cc1cc(C(=O)COC(=O)c2ccc[nH]c2=O)c(C)n1-c1ccccc1	23	76%	-9%	78%	5%	24	·	·	·	·	·
O=C(Cn1ccc(=O)[nH]c1=O)NCCO	-2	?	·	14%	1%	-4	·	·	·	·	·
O=C(COc1ccc(S(=O)(=O)N2CCCC2)cc1Cl)NCc1ccccn1	-1	-56%	-1%	?	·	-12	·	·	·	·	·
S=C(Nc1ccccc1)c1ccccn1	47*	?	-4%	52%	3.2µM*!	80*	-14%[38.3 µM]	20µM*	-8%	-8%	-10%
Cc1ccc(C2=NC(=O)/C(=C/c3cc(O)c(O)c(Br)c3)S2)cc1	7	35%	·	10µM*	16µM*	37	7%[10.4 µM]	-18%	-15%	-9%	10%
